CYP2C19 activ: human CYP2C19 activators, primary screen, biochemical, luminescence | AID 1025, 2008 | recombinant CYP2C19, luciferin-H EGE luminescence; stronger effect = higher value; 0 = fully inhibited enzyme, 1 = untreated enzyme | activation factor at 5 µM | 96,000 tested, under 10 active | Cytochrome P450 2C19 (Homo sapiens), P33261;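 active = activation factor of at least 2 at 5 µM in the primary screen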;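 also: 0 = wells with 2.5 mM tranylcypromine and 1 = vehicle-only wells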
Target sequence (P33261 whole entry, looked up): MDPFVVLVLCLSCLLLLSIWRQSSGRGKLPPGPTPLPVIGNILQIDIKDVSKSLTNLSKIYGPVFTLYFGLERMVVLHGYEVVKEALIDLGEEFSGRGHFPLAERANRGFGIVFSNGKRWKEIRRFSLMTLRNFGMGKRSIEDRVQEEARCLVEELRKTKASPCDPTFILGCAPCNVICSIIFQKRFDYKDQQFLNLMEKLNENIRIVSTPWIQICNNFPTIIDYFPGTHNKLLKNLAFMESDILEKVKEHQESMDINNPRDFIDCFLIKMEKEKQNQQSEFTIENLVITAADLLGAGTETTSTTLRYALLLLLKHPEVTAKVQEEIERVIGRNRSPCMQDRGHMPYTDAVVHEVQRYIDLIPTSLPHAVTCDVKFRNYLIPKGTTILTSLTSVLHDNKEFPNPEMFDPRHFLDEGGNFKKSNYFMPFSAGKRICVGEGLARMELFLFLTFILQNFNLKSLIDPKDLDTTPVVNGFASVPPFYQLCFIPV
CYP2C19 inhib: blockers of cytochrome P450 2C19 activity – biochemical, luminescence, ADME assay, primary screen; CYP2C19 Supersomes, luciferin-H EGE luminescence, 30 min; inhibition, % at 5 µM; 96,000 tested, 21% active; AID 778, 2007;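 active = CYP2C19 inhibition above a set limit at 5 µM in the primary screen, cut at about 50% in these data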;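 also: plate controls were negative control wells for no effect and 2.5 mM tranylcypromine positive control for full effect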
CYP2C9 activ: human CYP2C9 activators, primary screen, biochemical, luminescence; 96,000 tested, 1.4% active; activation factor at 5 µM; Cytochrome P450 2C9 (Homo sapiens), P11712; AID 1024, 2008; recombinant CYP2C9, luciferin-H conversion; stronger effect = higher value; factor 1 = untreated enzyme, 0 = blocked;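 active = activation factor of 2 or more for CYP2C9 at a 5 µM dose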;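 also: 0 = sulfaphenazole-blocked wells and 1 = vehicle-only wells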
CYP2C9 inhib: blockers of cytochrome P450 2C9 activity – biochemical, luminescence, ADME assay, primary screen. AID 777, 2007. 96,000 tested, 20% active. CYP2C9 Supersomes, luciferin-H conversion. inhibition, % at 5 µM;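 active = blocking of liver enzyme CYP2C9 beyond about 50% at 5 µM, limit read from the data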
* = called active by the depositor. Only some compounds are listed: those with a hit (about 31% of all), similar ones and a draw of the others.

SMILES	CYP2C19 activ	CYP2C19 inhib	CYP2C9 activ	CYP2C9 inhib
O=C(NCCOC(=O)c1cccs1)c1cccnc1	0.4	61*	0.7	33
CCOCC(=O)Nc1ccc(S(=O)(=O)NCCc2ccccc2)cc1	0.4	60*	0.7	30
COC(=O)c1cc(Br)c(=O)n(-c2ccc(C(C)=O)cc2)c1	0.7	34	0.8	25
CC1(C)CC(=O)C2=C(C1)OC(N)=C(C#N)C2c1ccsc1 (stereo not drawn)	0.4	63*	0.7	32
Cc1cc(NC(=O)c2c(-c3ccccc3Cl)noc2C)no1	0.8	15	0.7	31
NS(=O)(=O)c1ccc(CCNC2CC(=O)N(Cc3ccccc3)C2=O)cc1 (stereo not drawn)	1.1	-7	0.9	11
COc1cc(C(=O)NC2=NCCS2)cc(OC)c1OC	1.1	-6	1.1	-11
CCCC1S/C(=N/N=C/c2ccc(OC)cc2)N(Cc2ccccc2)C1=O (stereo not drawn)	1	3	1	-1
Clc1ccc(Oc2nc(Oc3ccc(Cl)cc3)nc(N3CCOCC3)n2)cc1	0.9	15	0.8	15
O=[N+]([O-])c1cc(/C=N\Nc2nccs2)ccc1O	0.6	42	0.7	34
O=C(NCCCN1CCOCC1)c1cc(-c2ccc(F)cc2)on1	1.1	-10	1	-4
COc1ccc2cc(-c3csc(-c4cccnc4)n3)ccc2c1	0.2	75*	1	2
CC(=O)NCCOC(=O)Nc1cccnc1	1.1	-9	1	1
C1=C(c2ccccc2)Nc2nnnn2C1c1cccs1 (stereo not drawn)	0.7	29	0.7	28
O=C(c1cccc(F)c1)N1CCN(Cc2ccco2)CC1	0.3	69*	0.9	10
CCOCC(=O)NCc1ccc2c(c1)OCO2	0.8	22	1	3
C#CCONC(=O)c1cc(OCC(F)(F)F)ccc1OCC(F)(F)F	0.4	61*	0.8	21
COc1ccccc1CNC(=O)C1COc2ccccc2O1 (stereo not drawn)	0	99*	1.2	-19
CCCCCCn1c(C)nc2c(c1=O)c1nc3ccccc3nc1n2/N=C/c1ccco1	1	2	0.3	74*
COc1ccnc(N=CNOCc2cccc(Cl)c2Cl)c1C#N	0.4	58*	0.9	8
Cc1ccc(-c2nnc(-c3ccc(NC(=O)c4ccco4)cc3)o2)cc1	0.3	67*	0.2	79*
Cc1cc(C)nc(-n2nc(C)cc2NC(=O)CN2CCc3ccccc3C2)n1	0.1	86*	0.1	89*
O=C(NC12CC3CC(CC(C3)C1)C2)N1CCC(n2nnc3ccccc32)CC1	0.2	78*	0.9	6
O=C(c1ccccc1)c1ccc(CN2C(=O)c3ccccc3C2=O)o1	0.1	91*	0.2	85*
Cc1ccc(NC(=O)CN(C)C(=O)CN2C(=O)NC(C)(c3ccccc3)C2=O)cc1 (stereo not drawn)	1	-2	0.9	12
SMILES	CYP2C19 activ	CYP2C19 inhib	CYP2C9 activ	CYP2C9 inhib
Cc1c(/C=N/n2cnnc2)c2ccccc2n1CCOc1ccccc1	0.2	79*	0.5	45
COc1ccc(S(=O)(=O)Nc2cc(OC)c(NC(=O)c3ccco3)cc2OC)cc1	0.4	57*	0.1	94*
COC(=O)[C@H](CC(C)C)NC(=O)N1CCN(c2cccc(C(F)(F)F)c2)CC1	0.8	20	1.6	-61
CCOC(=O)c1ccccc1NC(=O)CSc1nnc(Cc2cccn2C)n1-c1ccc(C)cc1	0.4	56*	0.1	89*
COc1ccccc1NC1SC(=O)N(c2ccccc2)C1=O (stereo not drawn)	0.8	16	1.1	-14
CCOc1cc(S(=O)(=O)Nc2ccc(Cl)cn2)ccc1F	0.7	29	0	96*
CC(C)NC(C(=O)Nc1cc(Cl)cc(Cl)c1)c1ccccc1 (stereo not drawn)	0.3	71*	0.3	72*
N#C/C(=C(/O)COC(=O)CCCNC(=O)c1ccc(Cl)cc1)c1nc2ccccc2[nH]1	0.5	52*	0.2	76*
CCCCCCCCNc1ncnc2ccccc12	0.2	79*	0.2	82*
